Compound activity: PubChem BioAssay, National Center for Advancing Translational Sciences (NCATS)
This is a sample that favours compounds with a hit; in the whole collection about 12% have one here.
JMJD2A Tudor – inhibitors of human JMJD2A Tudor domain | AlphaScreen JMJD2A-Tudor / H3K4me3 peptide binding | Potency, µM (doses to about 114 µM), inactives show at the top dose activity change, negative = inhibition, most hits filed as inhibitors | O75164 | AID 504339 | 390,000 compounds, 4.4% hits; also: potency is read from the fitted curve at half-maximal effect; % is scaled to controls: 0 for no effect and ±100 for the full control effect; nearly all actives have a fitted effect of over 50% in size
BAZ2B inh – blocks human BAZ2B; Q9UIF8; 360,000 compounds, 4.4% hits; AlphaScreen BAZ2B-H3K14Ac peptide displacement; Potency, µM (highest dose often 114 µM), without a hit: top-dose activity change, negative = inhibition, most hits filed as inhibitors; also: potency is read from the fitted curve at half-maximal effect; % is scaled to controls: 0 for no effect and ±100 for the full control effect; nearly all actives have a fitted effect of over 60% in size
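Multi-concentration screen (max 110 uM) measuring displacement of acetylated histone H3 peptide from BAZ2B by AlphaScreen, using 50 nM protein, 50 nM peptide and 10 ug/mL streptavidin donor plus Ni-chelate acceptor beads.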
PLK1 PBD inh – PLK1 (human) polo-box domain binding inhibition; P53350; Plk1 PBD binding of FITC phosphopeptide, fluorescence polarization; Potency, µM, for inactives: max response, negative = inhibition, actives largely listed as inhibitors; 360,000 compounds, 2.8% hits; AID 720504; also: potency is read from the fitted curve at half-maximal effect; series mostly up to about 57 µM; % is scaled to controls: 0 for no effect and ±100 for the full control effect; nearly all actives have a fitted effect of over 65% in size
PI5P4K alpha inh – blocks human PI5P4K alpha kinase activity | PI5P4Kalpha enzyme, ADP-Glo luminescence, 60 min; stronger effect = lower value | max response, % | 330,000 compounds, 1.2% hits | AID 652105; active = max response of -50% or lower; inconclusive = between -30% and -50%; inactive = -30% or higher; also: value at the top dose of about 77 µM; % is scaled to controls: 0 for no effect and ±100 for the full control effect
Target sequence (P48426 whole entry, looked up): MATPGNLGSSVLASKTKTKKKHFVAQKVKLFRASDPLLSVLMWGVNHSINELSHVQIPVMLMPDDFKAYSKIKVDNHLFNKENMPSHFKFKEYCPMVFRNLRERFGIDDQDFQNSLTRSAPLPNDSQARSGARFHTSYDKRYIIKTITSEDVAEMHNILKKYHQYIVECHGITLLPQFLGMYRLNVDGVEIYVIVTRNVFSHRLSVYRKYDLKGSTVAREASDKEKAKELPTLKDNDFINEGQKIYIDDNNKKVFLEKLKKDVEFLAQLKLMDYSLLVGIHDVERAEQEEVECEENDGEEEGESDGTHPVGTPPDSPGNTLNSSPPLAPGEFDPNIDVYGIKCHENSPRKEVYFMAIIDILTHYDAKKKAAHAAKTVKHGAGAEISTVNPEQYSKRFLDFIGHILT
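Compounds were pin-transferred onto PI5P4Kalpha and substrate in HEPES pH 7.4 buffer with EGTA, CHAPS and 5% DMSO. ATP (5 microM final) started the reaction, which ran 60 minutes at room temperature before ADP-Glo detection.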
G9a inh – G9a (human) methyltransferase inhibition; Q96KQ7; G9a H3K9 monomethylation, AlphaScreen, 2 h; Potency, µM (top dose mostly 102 µM), without a hit: top-dose activity, negative = inhibition, hits mostly inhibitors; 350,000 compounds, 8.8% hits; AID 504332; also: potency is read from the fitted curve at half-maximal effect; % is scaled to controls: 0 for no effect and ±100 for the full control effect; nearly all actives have a fitted effect of over 75% in size
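Readings reflect AlphaScreen signal from monomethyl-H3K9 antibody detection. HMT at 20 nM; substrate b-H3K9 500 nM; cofactor SAM 20 uM; 2 h RT reaction; compounds tested as titrations in qHTS with 15 min preincubation.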
HP1b binding inh – HP1-beta chromodomain-methylated histone interaction inhibition. AlphaScreen HP1-beta / biotin-H3K9me3 peptide binding. AID 540317. Potency, µM (highest dose often 114 µM), for the others: at the top dose activity change, negative = inhibition, most hits filed as inhibitors. 390,000 compounds, 0.56% hits; also: potency is read from the fitted curve at half-maximal effect; nearly all actives have a fitted effect of over 70% in size
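Compound inhibition of the preformed complex between 50 nM HP1-beta and 50 nM biotinylated H3K9me3 peptide was read by AlphaScreen. Buffer was PBS pH 7.4 with 0.01% Tween-20. Incubations ran 30 min at room temperature, with 10 ug/mL donor/acceptor beads.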
* hit, by the source's call; u = inconclusive; x = not tested or not shown; ! = not active in a repeat; [ ] = remark or other dose. Unless noted, calls follow the shape of the dose curve; as a rule, active = well fitted curve in the direction sought with a large enough effect; inconclusive = small, poorly fitted or top-dose-only effect, or another doubt; inactive = no such curve, though single readings can be large; an effect the other way counts as inactive or inconclusive.

SMILES	JMJD2A Tudor	BAZ2B inh	PLK1 PBD inh	PI5P4K alpha inh	G9a inh	HP1b binding inh
CCc1noc(C)c1C(=O)Nc1nc2ccc(S(C)(=O)=O)cc2s1	-1%	12%	-1%	-9	50µM*	46%
CCOc1ccc(C2C(C#N)=C(N)N(N(C)C)C3=C2C(=O)CC(C)(C)C3)cc1 (stereo not drawn)	-3%	-2%	-12%	0	35µM*	30%
COC(=O)c1ccc(NC(=O)CCn2cnnn2)c(C)c1	5%	-16%	x	x	7%[59 µM]	31%
CCN(CC)CCOC(=O)C1(C2CCCCC2)CCCCC1	-32%	u	-21%	0	34µM*!	11%
O=C(Nc1ccccc1Br)C1CCCN(S(=O)(=O)c2cccc3nsnc23)C1 (stereo not drawn)	-17%	x	x	x	u	4%
COc1cccc(-n2c(Cc3cc(=O)[nH]c(=O)[nH]3)nnc2SC(C)C)c1	-12%	9%	-16%	1	40µM*	57%
Cc1c(N=c2scc(-c3ccccc3)n2C)c(=O)n(-c2ccccc2)n1C	-19%	u	-1%	-2	-8%[59 µM]	4%
CCOc1ccc(NC(=O)CSc2nnc(CNC(=O)C34CC5CC(CC(C5)C3)C4)n2CC)cc1	-17%	8%	x	x	9%[59 µM]	32%
Cc1cc(C=O)c(C)n1-c1sc2c(c1C(=O)O)CCCC2	-11%	-6%	-9%	1	-1%[59 µM]	28%
COC(=O)C1=C(C(=O)OC)[C@@H]2N(C)c3ccc(OC)cc3[C@@]23C[C@@H](C(=O)OC)N(C(=O)CC(C)C)C3=N1	50µM*	x	3%	6	x	u
O=C(Nc1ccsc1C(=O)O)c1ccccc1Cl	-3%	-1%	-12%	u	-37%	7%
CN(C)S(=O)(=O)c1cccc(NC(=O)COC(=O)/C=C/c2ccco2)c1	u	u	30µM*	u	u	u
Cn1nc(C(=O)Nc2cc(Cl)ccc2N2CCCC2)c2ccccc2c1=O	u	u	-8%	21	u	-15%
COc1ccc2c(c1)c1c(c(=O)n(-c3cccc(Cl)c3)c(=O)n1CC(=O)N1CCCC1)n2C	-3%	-11%	x	x	-6%[59 µM]	6%
CC1(c2ccc(Cl)cc2)NC(=S)N2C1NC(=S)N2c1ccccc1 (stereo not drawn)	-30%	50µM*	-22%	0	-113%[59 µM]	27%
CCCCC(=O)Nc1nnc(-c2ccco2)o1	10µM*	79µM*	0%	5	-15%	4%
NC(=O)c1sc(=S)n2c1[nH]c(=O)c1sccc12	u	-23%	-17%	u	18µM*	-9%
CC1CC(=O)NC(=O)N1Cc1ccccc1 (stereo not drawn)	3%	x	1%	-2	x	7%[57 µM]
O=c1cc(S(=O)(=O)Cc2ccccc2)[nH]c(=O)[nH]1	-17%	x	-20%	-66*	x	29%
CC1CCc2nc3ccc(S(=O)(=O)N4CCC(C(=O)NCc5ccccc5Cl)CC4)cc3c(C(=O)O)c2C1 (stereo not drawn)	-19%	-24%	u	u	u	34%
O=C(Nc1ccncc1)c1sc2ccccc2c1Cl	-8%	-17%	-7%	5	16%[59 µM]	24%
Nc1nonc1-n1nnc(C(=O)N/N=C/c2cccc(Cl)c2)c1CN1CCCC1	u	x	30µM*	-3	x	6%
O=C(Nc1c2ccccc2nc2ccccc12)C(Cl)(Cl)Cl	13%	11%	-11%	-1	45µM*	47%
COc1ccc(N(CC(=O)NCCc2cccc(C)c2)S(=O)(=O)c2c(C)nn(C)c2C)cc1	-6%	x	x	x	7%[59 µM]	34%
O=C(O)c1ccc(N/N=C2/CCSc3ccc(F)cc32)cc1	u	u	-20%	0	50µM*	-8%
COc1ccccc1N1CCN(CC(=O)c2ccc3ccn(C(C)=O)c3c2)CC1	-27%	-11%	-11%	-26	11µM*	41%
O=C(NN1C(=O)NC2(CCCCC2)C1=O)c1cccs1	-7%	x	-6%	5	x	15%
O=C(CN1CCN(S(=O)(=O)c2ccccc2)CC1)Nc1cccc(C(F)(F)F)c1	79µM*	20%	u	-1	20%[59 µM]	-10%
Clc1nc(Cl)nc(N(c2ccccc2)c2ccccc2)n1	25µM*	79µM*	-6%	-13	50µM*	5%
